# Data reported in paper PMC5540273 (PLoS ONE, 2017).
# System: TLK2
# Conditions: concentration: 1 μM,replicates: in singlicate; n = 1
# 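Further: KINOMEscan kinase panel screen.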
row,Compound,%Inh
1,CN(c1cccc(CNc2nc(Nc3ccc4c(c3)CC(=O)N4)ncc2C(F)(F)F)c1)S(C)(=O)=O,3%
2,CC(=O)Nc1ccc(-c2cc3ncnc(SCC(=O)O)c3s2)cc1,8%
3,COc1cccc(OC)c1C(=O)Nc1cccc(-c2nn3ccccc3c2-c2ccnc(Nc3cccc(F)c3)n2)c1 [GSK361065],0%
4,CC(C(=O)NC1CCN(c2ccnc(Nc3ccc(F)cc3)n2)C1)c1ccc(Cl)cc1 (centres unmarked) [GSK1379713],0%
5,Cc1ccc(CC(=O)N2CCc3cc(-c4cn(C)c5ncnc(N)c45)ccc32)cc1 [GSK2634758],0%
6,Cl.Nc1n[nH]c2cc(-c3ccccn3)ccc12 [GSK2189892],0%
7,Cl.c1ccc(Oc2ccc(Nc3ccnc4cc(-c5ccc(CN6CCNCC6)o5)ccc34)cc2)nc1 [GW567142],1%
8,c1ccc(Oc2ccc(Nc3ccnc4ccc(-c5ccccn5)cc34)cc2)cc1 [GW407034],0%
9,COc1cccc(C2=C(Nc3cccc(Cl)c3)C(=O)NC2=O)c1 [SB-341556],29%
10,C[C@@H](Oc1cc(-n2cnc3cc(-c4cnn(C)c4)ccc32)sc1C(N)=O)c1ccccc1Cl [GSK580432],0%
11,O=C(Nc1n[nH]c2cc(-c3ccco3)ccc12)C1CC1 [SB-737447],0%
12,COc1cc2nccc(Nc3ccc(Oc4ccccc4)cc3)c2cc1OC.Cl [GI261656],0%
13,CN(c1ccccc1CNc1nc(Nc2ccc3c(c2)CC(=O)N3)ncc1C(F)(F)F)S(C)(=O)=O,0%
14,N#Cc1cccc(C(=O)NC2CCN(c3ccnc(Nc4ccc(F)cc4)n3)C2)c1 (centres unmarked) [GSK1379708],0%
15,COc1cccc(CNC(=O)NC2CCN(c3ccnc(Nc4cc(OC)c(OC)c(OC)c4)n3)C2)c1 (centres unmarked) [GSK1379765],0%
16,Cc1ccc2c(-c3ccnc(Nc4ccc(C(F)(F)F)cc4)n3)cnn2n1 [GW819776],17%
17,O=C(Nc1ccc(Oc2ccc3nc(NC(=O)C4CC4)cn3n2)c(F)c1)c1cccn(-c2ccccc2)c1=O,0%
18,CS(=O)(=O)Nc1ccc(-c2ccnc3[nH]ccc23)cc1 [GSK993273],63%
19,CNC(=O)c1ccccc1Nc1nc(Nc2cccc(CS(C)(=O)=O)c2)ncc1C.O=CO [GSK1520489],0%

row,Compound,%Inh
1,O=C(Nc1cccc(C(F)(F)F)c1)c1cccc(Oc2ccc3nccn3n2)c1,0%
2,COC(=O)Nc1nc2cc(Oc3ccc(NC(=O)Nc4cc(C(F)(F)F)ccc4Cl)cc3)ccc2[nH]1.Cl [GW697465],0%
3,CC(C)c1nc(-c2cccc(NS(=O)(=O)c3ccccc3)c2)c(-c2ccnc(Nc3ccc4c(c3)CN(C)CC4)n2)s1 [GSK1649598],33%
4,CC(=O)Nc1nc2cnc(Nc3cc(NC(=O)c4cccc(CC(C)(C)C#N)c4)ccc3C)nc2s1,0%
5,CCn1c(-c2nonc2N)nc2cncc(CNC3CCNCC3)c21.Cl [SB-747651],0%
6,CC(C)S(=O)(=O)N1CCN(Cc2ccc3c(c2)nc(NC(=O)c2ccsc2)n3C[C@H](O)c2ccccc2)CC1 [GW635815],0%
7,COc1cc2ncn(-c3cc(OCC4CCCCC4)c(C(N)=O)s3)c2cc1OC [GSK204559],12%
8,NC(=O)c1ccc(-c2cc3ncnc(SCC(=O)O)c3s2)cc1,0%
9,COc1ccc(Nc2nccc(N3CCC(NC(=O)c4cccc(C#N)c4)C3)n2)cc1 (centres unmarked) [GSK1379730],0%
10,CCOC(=O)N1CCC(n2cnc(-c3ccc(F)cc3)c2-c2ccnc(N)n2)CC1 [SB-219952],2%
11,CCN1CCN(CCCC(=O)Nc2n[nH]c3nc(-c4ccc(O)cc4)c(Br)cc23)CC1 [SB-731579],0%
12,CC(=O)c1c(-c2ccncc2)[nH]c(-c2ccncc2)c1C [GW493036],0%
13,O=c1[nH]cc(-c2ccc(O)cc2)c2sc(-c3ccncc3)cc12 [GSK1033723],0%
14,C[C@@H]1CCN(C(=O)N2CCCC2)C[C@@H]1N(C)c1ncnc2[nH]ccc12,0%
15,CCn1c(-c2nonc2N)nc2cncc(Br)c21 [SB-738004],6%
16,Cc1n[nH]c2cc(Nc3ccnc(Nc4cccc(CN5CCOCC5)c4)n3)ccc12 [GW682569],2%
17,O=C(NOCC1CC1)c1cc(Br)c(F)c(F)c1Nc1ccc(I)cc1Cl,0%
18,Cn1cc(-c2cccc3c(N)c(C(N)=O)nnc23)cn1,0%

# System: TNIK
# Conditions: concentration: 1 μM,replicates: in singlicate; n = 1
row,Compound,%Inh
1,CN(c1cccc(CNc2nc(Nc3ccc4c(c3)CC(=O)N4)ncc2C(F)(F)F)c1)S(C)(=O)=O,75%
2,CC(=O)Nc1ccc(-c2cc3ncnc(SCC(=O)O)c3s2)cc1,16%
3,COc1cccc(OC)c1C(=O)Nc1cccc(-c2nn3ccccc3c2-c2ccnc(Nc3cccc(F)c3)n2)c1 [GSK361065],6%
4,CC(C(=O)NC1CCN(c2ccnc(Nc3ccc(F)cc3)n2)C1)c1ccc(Cl)cc1 (centres unmarked) [GSK1379713],0%
5,Cc1ccc(CC(=O)N2CCc3cc(-c4cn(C)c5ncnc(N)c45)ccc32)cc1 [GSK2634758],1%
6,Cl.Nc1n[nH]c2cc(-c3ccccn3)ccc12 [GSK2189892],5%
7,Cl.c1ccc(Oc2ccc(Nc3ccnc4cc(-c5ccc(CN6CCNCC6)o5)ccc34)cc2)nc1 [GW567142],0%
8,c1ccc(Oc2ccc(Nc3ccnc4ccc(-c5ccccn5)cc34)cc2)cc1 [GW407034],0%
9,COc1cccc(C2=C(Nc3cccc(Cl)c3)C(=O)NC2=O)c1 [SB-341556],0%
10,C[C@@H](Oc1cc(-n2cnc3cc(-c4cnn(C)c4)ccc32)sc1C(N)=O)c1ccccc1Cl [GSK580432],48%
11,O=C(Nc1n[nH]c2cc(-c3ccco3)ccc12)C1CC1 [SB-737447],65%
12,COc1cc2nccc(Nc3ccc(Oc4ccccc4)cc3)c2cc1OC.Cl [GI261656],0%
13,CN(c1ccccc1CNc1nc(Nc2ccc3c(c2)CC(=O)N3)ncc1C(F)(F)F)S(C)(=O)=O,1%
14,N#Cc1cccc(C(=O)NC2CCN(c3ccnc(Nc4ccc(F)cc4)n3)C2)c1 (centres unmarked) [GSK1379708],0%
15,COc1cccc(CNC(=O)NC2CCN(c3ccnc(Nc4cc(OC)c(OC)c(OC)c4)n3)C2)c1 (centres unmarked) [GSK1379765],0%
16,Cc1ccc2c(-c3ccnc(Nc4ccc(C(F)(F)F)cc4)n3)cnn2n1 [GW819776],9%
17,O=C(Nc1ccc(Oc2ccc3nc(NC(=O)C4CC4)cn3n2)c(F)c1)c1cccn(-c2ccccc2)c1=O,34%
18,CS(=O)(=O)Nc1ccc(-c2ccnc3[nH]ccc23)cc1 [GSK993273],32%
19,CNC(=O)c1ccccc1Nc1nc(Nc2cccc(CS(C)(=O)=O)c2)ncc1C.O=CO [GSK1520489],62%

row,Compound,%Inh
1,O=C(Nc1cccc(C(F)(F)F)c1)c1cccc(Oc2ccc3nccn3n2)c1,0%
2,COC(=O)Nc1nc2cc(Oc3ccc(NC(=O)Nc4cc(C(F)(F)F)ccc4Cl)cc3)ccc2[nH]1.Cl [GW697465],0%
3,CC(C)c1nc(-c2cccc(NS(=O)(=O)c3ccccc3)c2)c(-c2ccnc(Nc3ccc4c(c3)CN(C)CC4)n2)s1 [GSK1649598],93.7%
4,CC(=O)Nc1nc2cnc(Nc3cc(NC(=O)c4cccc(CC(C)(C)C#N)c4)ccc3C)nc2s1,0%
5,CCn1c(-c2nonc2N)nc2cncc(CNC3CCNCC3)c21.Cl [SB-747651],0%
6,CC(C)S(=O)(=O)N1CCN(Cc2ccc3c(c2)nc(NC(=O)c2ccsc2)n3C[C@H](O)c2ccccc2)CC1 [GW635815],65%
7,COc1cc2ncn(-c3cc(OCC4CCCCC4)c(C(N)=O)s3)c2cc1OC [GSK204559],58%
8,NC(=O)c1ccc(-c2cc3ncnc(SCC(=O)O)c3s2)cc1,33%
9,COc1ccc(Nc2nccc(N3CCC(NC(=O)c4cccc(C#N)c4)C3)n2)cc1 (centres unmarked) [GSK1379730],0%
10,CCOC(=O)N1CCC(n2cnc(-c3ccc(F)cc3)c2-c2ccnc(N)n2)CC1 [SB-219952],32%
11,CCN1CCN(CCCC(=O)Nc2n[nH]c3nc(-c4ccc(O)cc4)c(Br)cc23)CC1 [SB-731579],7%
12,CC(=O)c1c(-c2ccncc2)[nH]c(-c2ccncc2)c1C [GW493036],0%
13,O=c1[nH]cc(-c2ccc(O)cc2)c2sc(-c3ccncc3)cc12 [GSK1033723],4%
14,C[C@@H]1CCN(C(=O)N2CCCC2)C[C@@H]1N(C)c1ncnc2[nH]ccc12,14%
15,CCn1c(-c2nonc2N)nc2cncc(Br)c21 [SB-738004],18%
16,Cc1n[nH]c2cc(Nc3ccnc(Nc4cccc(CN5CCOCC5)c4)n3)ccc12 [GW682569],25%
17,O=C(NOCC1CC1)c1cc(Br)c(F)c(F)c1Nc1ccc(I)cc1Cl,12%
18,Cn1cc(-c2cccc3c(N)c(C(N)=O)nnc23)cn1,5%
